Assay [1] can be described thus: Wnt pathway potentiators raising nuclear beta-catenin – imaging, WNT3A-conditioned medium, mouse C2C12, NPC library, primary screen (AID 1117326; in the data active = nuclear beta-catenin stimulation mostly above about 4.2%, no sharp cut-off; inactive = mostly below about 10%). The conditions noted are these: stronger effect = higher value.
The nature of assay [2]: stimulators of insulin release from INS-1E, primary screen, cell-based, 5 mM glucose, NPC library (AID 1117329;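 active = compound raises insulin release from rat beta cells at 5 mM glucose, no numeric limit stated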). The note with it: rat INS-1E insulin secretion, at 10 µM, stronger effect = higher value.
The nature of assay [3]: growth inhibition of GSK3B-pretreated HCT116 cells – cell-based, CellTiter-Glo, 0.2 to 20 µM (AID 1117336;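 active = compounds lowering colon cancer cell viability after pretreatment blocking the GSK3B kinase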). The note with it: HCT116 viability after GSK3B inhibitor, at 20 µM, stronger effect = higher value. On the technique in general: In ATP-based viability assays light output follows the ATP content of the culture.
Assay [4] is described as follows: inhibition of endothelial tube formation, primary screen, imaging, VEGF stimulated, CD31 staining, tube area, NPC library (AID 1117340;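 active = compound that reduces growth-factor-driven endothelial tube area in a mixed cell culture, no cutoff stated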). The conditions noted are these: VEGF-stimulated ADSC/ECFC co-culture, at 10 µM, stronger effect = higher value.
Assay [5] is described as follows: GLP1 release stimulators, primary, NCI-H716, NPC library (AID 1117341;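 active = compound raises GLP1 secretion from the human gut endocrine cells, with no numeric limit stated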). The conditions noted are these: NCI-H716 cells, at 10 µM, stronger effect = higher value.
Assay [6] in a line: HCT116 colon cancer cell growth inhibition, primary screen, CellTiter-Glo luminescence, NPC library (AID 1117342;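 active = compounds that lower survival of HCT116 colon cancer cells in the luminescence readout, no numeric limit stated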). The note with it: at 20 µM (top of the series).
A short description of assay [7]: reduced SW480 viability measured with CellTiter-Glo, NPC library, primary (AID 1117343;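 active = compounds that lower viability of the colon cancer cells in the luminescence readout, with no numeric limit stated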). The conditions noted are these: CellTiter-Glo luminescence; at 20 µM (top of the series).
Assay [8] can be described thus: NPC library primary testing for decreased DLD-1 cell viability via CellTiter-Glo (AID 1117346;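 active = compounds that lower survival of DLD-1 colon cancer cells in the luminescence readout, no cutoff given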). The note with it: DLD-1 viability, CellTiter-Glo luminescence; at 20 µM (top of the series).
The target of assay [9] is 6-phosphogluconate dehydrogenase, decarboxylating (Homo sapiens) (UniProt P52209). Description: inhibition of human phosphogluconate dehydrogenase – biochemical, recombinant enzyme, NADPH absorbance, primary screen (AID 1159550;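 active = at least 20% inhibition of 6-phosphogluconate dehydrogenase activity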). The conditions noted are these: recombinant 6PGD, NADPH absorbance 341 nm; at 10 µM; stronger effect = higher value.
Assay [10] in a line: modulation of C. elegans fzo-1 (AID 1259413; call rule not given here;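 note: fzo-1 mutant C. elegans worms in liquid wells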). The note with it: C. elegans fzo-1 modulator screen, mean read-out; stronger effect = higher value.
A short description of assay [11]: EMT-state selective cytotoxicity in co-culture – imaging, PC-3E GFP, TEM4-18 mCherry, primary screen (AID 1345086;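 active = compounds killing one labelled cell type while sparing the other, by normalised counts and ratio limits, not self-fluorescent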;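 for all read-outs here: cells exposed to compound for 72 h before imaging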;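 for red/green cell ratio (normalised): normalised mesenchymal count divided by normalised epithelial count so high means epithelial killing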). The conditions noted are these: PC-3E GFP / TEM4-18 mCherry co-culture, imaging cell counts, at 1 µM; for red/green cell ratio (normalised): actives lie on both sides, counts scaled to control wells, 1 = unselective.
A short description of assay [12]: MELAS cybrid and Rieske KO viability enhancers – cell-based, MELAS cybrids, Rieske KO mouse fibroblasts, CellTiter-Glo, primary screen (AID 1508586;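 active = mean z-score across replicates of 1.96 or higher in either the MELAS or the Rieske mutant cell line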;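 note: z relative to plate mean and SD of compound and empty wells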). The conditions noted are these: low glucose.
Assay [13] has as its target NAD(+) hydrolase SARM1 (Homo sapiens) (UniProt Q6SZW1). In words: blocking NAD cleavage by SARM1 SAM-TIR – cell lysate, NAD-Glo luminescence (AID 1508614;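 active = compound whose remaining NAD level is above about 45 nM, limit read from the data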;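 note: higher remaining NAD means stronger inhibition of SARM1 NADase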). The conditions noted are these: SAM-TIR HEK293T lysate NADase, at 1 µM, stronger effect = higher value.
Assay [14] addresses Mitogen-activated protein kinase 7 (Homo sapiens) (UniProt Q13164). In words: Gal4-ERK5 driven luciferase induction – cell-based, HTS, primary screen (AID 1508626;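 active = luciferase signal above three times the same-plate solvent-only control wells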;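 note: luciferase driven by Gal4-ERK5 fusion binding five Gal4 sites before minimal TATA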). The note with it: HeLa Gal4-ERK5 transactivation, 18 h, at 5 µM, stronger effect = higher value.
A further assay deals with F380Y. Description: BK channel mutant inhibitors and activators – cell-based, U2OS BacMam, thallium flux, beta subunits, selectivity assay, profiling panel (AID 1259406).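 Note: initial slope of Thallos dye fluorescence rise after thallium is added; log ratio against the mean of 0.3% DMSO vehicle wells on the same plate.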 The conditions noted are these: U2OS BacMam BK variants, at 30 µM.
Another assay concerns F380Y/beta1. The assay is described as above. The conditions noted are these: U2OS BacMam BK variants, at 30 µM.
Another assay has as its system F380Y/beta2Delta. The assay is described as above. The note with it: U2OS BacMam BK variants, at 30 µM.
The subject of another assay is F380Y/beta4. Described as above. The conditions noted are these: U2OS BacMam BK variants, at 30 µM.
In assay [15] the target is Calcium-activated potassium channel subunit alpha-1 (Homo sapiens) + Leucine-rich repeat-containing protein 26 (Homo sapiens) (UniProt Q12791+Q2I0M4). The assay is described as above. The note with it: U2OS BacMam BK variants, F380Y/Slo1WT/gamma1, at 30 µM.
The mark [16] stands for this setting: measured here: epithelial PC-3E GFP cell survival.
[17] abbreviates: measured here: mesenchymal TEM4-18 mCherry cell survival.
[18] abbreviates: MELAS cybrid survival, CellTiter-Glo 48 h, stronger effect = higher value.
Where [19] appears, read: Rieske KO mouse fibroblast survival, CellTiter-Glo 72 h.

“And” between values parts separate entries of the source, which are not always exact repeats. Equal values may be shown once. The source made the active and inactive calls.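 Rule for the calls, unless noted: active = thallium flux through the channel raised or lowered by more than 3 SD from vehicle-only wells, actives on both sides; inactive = the rest.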

Chain of NAD(+) hydrolase SARM1 (Homo sapiens) (Q6SZW1 whole entry, looked up, the tested form may be a part): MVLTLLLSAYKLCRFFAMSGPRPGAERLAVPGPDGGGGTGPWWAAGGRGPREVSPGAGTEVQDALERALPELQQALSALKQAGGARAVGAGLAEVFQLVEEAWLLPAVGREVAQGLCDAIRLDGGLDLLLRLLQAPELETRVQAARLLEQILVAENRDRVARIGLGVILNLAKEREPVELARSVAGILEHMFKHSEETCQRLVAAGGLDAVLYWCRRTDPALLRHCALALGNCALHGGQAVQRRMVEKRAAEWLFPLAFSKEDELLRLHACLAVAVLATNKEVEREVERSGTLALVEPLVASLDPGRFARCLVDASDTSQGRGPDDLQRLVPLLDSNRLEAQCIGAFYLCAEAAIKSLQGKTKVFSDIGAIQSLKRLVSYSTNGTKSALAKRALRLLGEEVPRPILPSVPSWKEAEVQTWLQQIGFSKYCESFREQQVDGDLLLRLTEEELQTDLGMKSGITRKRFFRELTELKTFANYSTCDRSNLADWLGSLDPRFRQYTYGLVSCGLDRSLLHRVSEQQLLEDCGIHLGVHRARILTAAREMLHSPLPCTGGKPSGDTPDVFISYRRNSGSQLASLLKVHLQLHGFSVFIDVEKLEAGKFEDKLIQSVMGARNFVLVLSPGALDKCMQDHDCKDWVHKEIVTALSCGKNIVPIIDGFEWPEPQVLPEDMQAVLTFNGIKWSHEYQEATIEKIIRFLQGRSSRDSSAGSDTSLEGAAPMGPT
Chain of Mitogen-activated protein kinase 7 (Homo sapiens) (Q13164 whole entry, looked up, the tested form may be a part): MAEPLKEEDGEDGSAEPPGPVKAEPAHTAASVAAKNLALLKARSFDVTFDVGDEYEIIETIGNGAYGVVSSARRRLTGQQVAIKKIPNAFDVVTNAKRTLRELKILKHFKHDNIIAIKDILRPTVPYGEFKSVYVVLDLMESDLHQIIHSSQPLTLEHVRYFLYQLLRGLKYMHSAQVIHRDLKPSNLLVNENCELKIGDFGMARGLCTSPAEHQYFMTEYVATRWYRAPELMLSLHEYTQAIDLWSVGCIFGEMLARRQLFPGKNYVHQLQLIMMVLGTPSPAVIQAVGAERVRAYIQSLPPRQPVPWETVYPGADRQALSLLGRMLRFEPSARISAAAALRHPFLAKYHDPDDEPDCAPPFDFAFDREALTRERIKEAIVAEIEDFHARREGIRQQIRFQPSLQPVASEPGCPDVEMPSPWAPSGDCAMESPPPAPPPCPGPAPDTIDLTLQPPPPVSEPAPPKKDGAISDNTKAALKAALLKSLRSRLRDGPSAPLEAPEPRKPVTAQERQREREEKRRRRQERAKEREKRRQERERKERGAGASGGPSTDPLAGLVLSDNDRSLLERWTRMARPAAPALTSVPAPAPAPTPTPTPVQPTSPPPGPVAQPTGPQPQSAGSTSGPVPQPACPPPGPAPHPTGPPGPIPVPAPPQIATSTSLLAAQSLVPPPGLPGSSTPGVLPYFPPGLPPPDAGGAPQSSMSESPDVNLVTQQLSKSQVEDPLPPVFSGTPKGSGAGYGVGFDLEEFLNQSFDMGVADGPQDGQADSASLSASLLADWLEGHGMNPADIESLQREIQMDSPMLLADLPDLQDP
Chain of 6-phosphogluconate dehydrogenase, decarboxylating (Homo sapiens) (P52209 whole entry, looked up): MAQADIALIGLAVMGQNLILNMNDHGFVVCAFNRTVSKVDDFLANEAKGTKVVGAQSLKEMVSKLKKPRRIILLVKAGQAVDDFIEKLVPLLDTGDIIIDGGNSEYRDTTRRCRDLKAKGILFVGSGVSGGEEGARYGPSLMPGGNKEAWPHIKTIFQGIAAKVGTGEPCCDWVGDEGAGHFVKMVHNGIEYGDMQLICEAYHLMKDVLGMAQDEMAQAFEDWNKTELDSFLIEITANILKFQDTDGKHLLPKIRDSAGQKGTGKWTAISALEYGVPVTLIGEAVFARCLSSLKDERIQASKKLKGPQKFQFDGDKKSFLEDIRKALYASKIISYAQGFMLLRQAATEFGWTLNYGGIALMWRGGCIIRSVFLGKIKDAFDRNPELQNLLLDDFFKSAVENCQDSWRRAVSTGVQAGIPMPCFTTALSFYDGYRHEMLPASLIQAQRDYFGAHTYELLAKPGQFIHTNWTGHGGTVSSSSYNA
Chain of Calcium-activated potassium channel subunit alpha-1 (Homo sapiens) + Leucine-rich repeat-containing protein 26 (Homo sapiens) (Q2I0M4 whole entry, looked up, one chain of several): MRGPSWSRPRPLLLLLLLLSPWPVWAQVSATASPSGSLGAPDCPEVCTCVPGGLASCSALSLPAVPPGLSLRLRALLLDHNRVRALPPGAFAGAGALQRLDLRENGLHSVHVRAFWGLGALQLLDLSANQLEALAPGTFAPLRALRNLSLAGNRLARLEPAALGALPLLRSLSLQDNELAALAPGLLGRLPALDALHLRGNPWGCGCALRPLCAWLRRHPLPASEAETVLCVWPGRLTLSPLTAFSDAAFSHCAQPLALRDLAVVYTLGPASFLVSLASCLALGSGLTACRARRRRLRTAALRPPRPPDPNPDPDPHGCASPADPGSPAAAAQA

As to `COc1ccc(Cl)cc1C(=O)NCCc1ccc(S(=O)(=O)NC(=O)NC2CCCCC2)cc1`, the nuclear beta-catenin stimulation in [1] (at 10 µM) is -0.8% (inactive); in [1] (stimulation, at 2 µM) it was -0.5%. For the same molecule, the insulin secretion stimulation in assay [2] is 28.1% (active). Also, in assay [3], the viability decrease is 17.8% (inactive). Further, the tube area decrease in assay [4] was 12% (inactive). In [5], the GLP1 secretion stimulation is 4.4% (inactive). Also, the inhibition of viability in assay [6] was 20% (inactive). The viability decrease (inhibition) in [7] was 72.3% (active); in assay [8] it was 14.1% (inactive). Further, in [9], the inhibition (as a rule, the relative decrease from the control value, in per cent) was 12.3% (inactive). For the same molecule, the mean signal in [10] is 242 (inactive). For the same molecule, the red/green cell ratio (normalised) in assay [11] was 1.5 (inactive). The normalised cell number in assay [11] (setting [16]) was found to be 0.7; in assay [11] (setting [17]), 1.05. Besides, the z-score was 0.114 (inactive) and -0.333 (inactive) and 0.459 (inactive) in assay [12] (setting [18]); 0.113 and 0.377 and -0.0891 in assay [12] (setting [19]). In addition, the remaining NAD in assay [13] was 10 nM (inactive). Also, the luciferase signal in assay [14] is 52 AU (inactive). Also, the log fold change Tl+ flux in the assay on F380Y is 0.0726 (inactive); in the assay on F380Y/beta1 it was 0.119 (active); in the assay on F380Y/beta2Delta, 0.0268 (inactive); in the assay on F380Y/beta4 it was 0.115 (active); in [15], 0.0583 (inactive).

On to `NNCCc1ccccc1`, for which the nuclear beta-catenin stimulation was 1.9% (inactive) in assay [1] (at 10 µM) and 0.7% in [1] (stimulation, at 2 µM). Moreover, the insulin secretion stimulation in [2] was -0.6% (inactive). In addition, the viability decrease in assay [3] was -32% (inactive). Also, the tube area decrease in [4] was 7.4% (inactive). Besides, the GLP1 secretion stimulation in [5] is -0.4% (inactive). In addition, the inhibition of viability in assay [6] is 5.1% (inactive). Also, the figures for the viability decrease (inhibition) in assay [7] and in assay [8] were -14.5% (inactive) and 7.4% (inactive), respectively. In addition, in assay [9], the inhibition is 8.47% (inactive). In assay [10], the mean signal is 213 (inactive). Further, in [11], the red/green cell ratio (normalised) was 0.88 (inactive). Besides, the normalised cell number in assay [11] (setting [16]) is 1.03; in assay [11] (setting [17]) it was 0.91. Further, the z-score in assay [12] (setting [18]) was -0.122 (inactive); in assay [12] (setting [19]), -0.108. Moreover, the remaining NAD in assay [13] is 10 nM (inactive). In addition, the luciferase signal in assay [14] is 44 AU (inactive). For the same molecule, the log fold change Tl+ flux in the assay with F380Y was 0.0104 (inactive); in the assay with F380Y/beta1, -0.0168 (inactive); in the assay with F380Y/beta2Delta it was -0.0213 (inactive); with F380Y/beta4, 0.00368 (inactive); in [15], -0.00263 (inactive).

`O=C(C1CCCCC1)N1CC(=O)N2CCc3ccccc3C2C1` (configuration not stated): the nuclear beta-catenin stimulation in assay [1] (at 10 µM) was -0.4% (inactive); in assay [1] (stimulation, at 2 µM), -1.1%. Further, the insulin secretion stimulation in [2] was 2.5% (inactive). The viability decrease in assay [3] is -3.8% (inactive). The tube area decrease in assay [4] is -2.6% (inactive). Further, in [5], the GLP1 secretion stimulation was -2.7% (inactive). The inhibition of viability in assay [6] was -11.5% (inactive). The viability decrease (inhibition) in assay [7] was 19.5% (inactive); in [8] it was -16.7% (inactive). For the same molecule, the inhibition in assay [9] is -0.949% (inactive). In [10], the mean signal is 236 (inactive). For the same molecule, in assay [11], the red/green cell ratio (normalised) is 1.48 (inactive). Besides, the normalised cell number in [11] (setting [16]) is 0.96; in assay [11] (setting [17]), 1.42. In addition, the z-score in [12] (setting [18]) is -0.396 (inactive) and 0.0285 (inactive) and 0.65 (inactive); in assay [12] (setting [19]), -0.176 and 0.00765 and 0.589. In addition, the remaining NAD in assay [13] was 10 nM (inactive). Further, the luciferase signal in [14] was 32 AU (inactive). The log fold change Tl+ flux in the assay with F380Y is 0.0282 (inactive); with F380Y/beta1, 0.027 (inactive); with F380Y/beta2Delta it was 0.0335 (inactive); with F380Y/beta4, 0.0341 (inactive); in [15], -0.00263 (inactive).

On to `CC12CC3CC(C)(C1)CC(N)(C3)C2`, for which the nuclear beta-catenin stimulation in assay [1] (at 10 µM) was 2% (inactive); in [1] (stimulation, at 2 µM) it was 1%. For the same molecule, in assay [2], the insulin secretion stimulation is 12% (inactive). In assay [3], the viability decrease is -2.8% (inactive). Further, the tube area decrease in [4] is -6.5% (inactive). Also, in [5], the GLP1 secretion stimulation is 2.8% (inactive). For the same molecule, the inhibition of viability in [6] is -5.4% (inactive). Besides, the viability decrease (inhibition) is 14.2% (inactive) in assay [7] and 0.65% (inactive) in [8]. Besides, the inhibition in assay [9] was 7.37% (inactive). Also, the mean signal in assay [10] was 254 (inactive). For the same molecule, the red/green cell ratio (normalised) in [11] is 0.87 (inactive). For the same molecule, the normalised cell number was found to be 1.15 in [11] (setting [16]) and 1 in assay [11] (setting [17]). For the same molecule, the z-score in [12] (setting [18]) was -0.277 (inactive) and -0.613 (inactive); in assay [12] (setting [19]), 0.678 and -0.28. Moreover, the remaining NAD in assay [13] was 10 nM (inactive). Further, the luciferase signal in [14] was 40 AU (inactive). The log fold change Tl+ flux with F380Y was 0.0112 (inactive); in the assay with F380Y/beta1, 0.0185 (inactive); in the assay on F380Y/beta2Delta it was 0.0288 (inactive); in the assay with F380Y/beta4, 0.00566 (inactive); in assay [15], -0.0203 (inactive).

Values taken from PubChem BioAssay.
